esBAF inh: inhibitors of esBAF chromatin remodeling in mouse ES cells; Bmi1-luciferase knock-in reporter, 24 h; 100% = twice the neutral-well signal; reporter increase, % at 12.5 µM; hit rate 2% among 350,000; AID 602393; in the data active = activation above about 40%; inconclusive = no clear call, values can overlap the other calls;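 note: a rise in the Bmi1 reporter signal indicates esBAF inhibition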
N-glyco inh: blocks N-linked glycosylation in D54 reporter cells; D54 ERlucT glycosylation luciferase reporter, 24 h; percent of 100 nM tunicamycin response; reporter increase, % at 12.5 µM; hit rate 0.23% among 360,000; AID 588692;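 active = mean luciferase reporter signal, scaled so untreated is 0 and the glycosylation-blocking control 100, at or above a set limit in every replicate; inconclusive = mean reaches the limit but not every replicate does; inactive = mean below the limit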;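 note: luciferase carries N-glycosylation sites so blocking glycosylation raises the light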
PvdQ inh: blocks Pseudomonas aeruginosa PvdQ acylase activity; AID 488965; purified PvdQ acylase, fluorescence plate reader; hit rate 0.063% among 340,000; inhibition, % at 10 µM; in the data active = inhibition above about 30%, passing the limit was not always enough; inconclusive = no clear call, values can overlap the other calls
Vif inh: inhibitors of HIV Vif; HEK293T cells, Vif self-association by quenched fluorescence, imaging, 24 h; inhibition, % at 7.49 µM; hit rate 0.35% among 340,000; AID 602346; in the data active = inhibition above about 50%, passing the limit was not always enough; inconclusive = no clear call, values can overlap the other calls; inactive = below about 31%
MITF act: increases MITF-driven TRPM1 promoter luciferase signal; activation, % at 12.5 µM; SK-MEL-5 TRPM1-promoter luciferase, 24 h; % of positive control, neutral wells = 0; AID 588334; hit rate 0.75% among 300,000;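 active = mean activation of at least 80% with every replicate also reaching 80%; inconclusive = mean reaches 80% but some replicate falls short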
Wnt bcat act: activators of Wnt/beta-catenin signaling. Wnt/beta-catenin reporter cell assay, activator, plate reader. AID 743398. hit rate 1.2% among 300,000. activation, % at 9.35 µM; in the data active = activation above about 30%, passing the limit was not always enough; inconclusive = no clear call, values can overlap the other calls
A number is an active result. Shown are actives, neighbours in structure and some others; about 2.9% of the full set was active somewhere.

COc1ccc(CC(=O)OCC(=O)Nc2ccc(N3CCOCC3)cc2)cc1 was read as esBAF inh inactive, N-glyco inh inactive, PvdQ inh inactive, Vif inh 81, MITF act inactive and Wnt bcat act inactive.
For CCCSc1nnc(NC(=O)Nc2ccccc2OC)s1 the results were esBAF inh 47, N-glyco inh inactive, PvdQ inh inactive, Vif inh inactive and Wnt bcat act inactive.
O=C(C[C@@H]1CC[C@H](NC(=O)c2cccnc2)[C@H](CO)O1)NCc1ccc(Cl)c(Cl)c1 was read as esBAF inh inactive.
`O=C(OCc1nc2ccccc2s1)c1cnccn1` gave esBAF inh 55, N-glyco inh inactive, PvdQ inh inactive, Vif inh inactive and MITF act inactive.
For Cc1ccc(C(C(=O)NCc2ccc(F)cc2)N(Cc2ccco2)C(=O)c2snc(C(N)=O)c2N)o1 (stereo not given) the results were esBAF inh inactive, N-glyco inh inactive, PvdQ inh inactive, Vif inh 58, MITF act inactive and Wnt bcat act inactive.
Screening CNC(=O)C[C@@H]1CC[C@@H]2[C@@H](COc3ccc(NC(=O)Nc4cc(C)cc(C)c4)cc3C(=O)N2C)O1 returned esBAF inh inactive.
Screening COc1ccc(-c2cc(C(=O)NC3CCCCC3)no2)cc1OC returned esBAF inh inactive, N-glyco inh inactive, PvdQ inh inactive, Vif inh inactive, MITF act inactive and Wnt bcat act inactive.
For CC(C)(C)c1ccc(C(=O)Nc2cccc(C(=O)N3CCOCC3)c2)cc1 the results were N-glyco inh inactive, PvdQ inh inactive, Vif inh inactive, MITF act inactive and Wnt bcat act inactive.
`Cc1ccc(S(=O)(=O)N2CCN(C(=O)c3ccc4ccccc4n3)CC2)c(C)c1` gave esBAF inh 57.7, N-glyco inh inactive, PvdQ inh inactive, MITF act inactive and Wnt bcat act inactive.
COc1cccc(NC(=O)c2cc3ccccc3cc2OC)c1 was read as esBAF inh 50, N-glyco inh inactive, PvdQ inh inactive, Vif inh inactive and Wnt bcat act 49.
For C[C@@H]1CCCCO[C@H](CN(C)Cc2ccccc2)[C@@H](C)CN([C@H](C)CO)C(=O)c2cc(NC(=O)C3CCCCC3)ccc2O1 the results were esBAF inh inactive.
`COc1cccc(CNC(=O)C[C@@H]2CC[C@H]3[C@@H](COc4ccc(NC(C)=O)cc4C(=O)N3C)O2)c1` gave esBAF inh inactive.
C[C@@H]1CN([C@@H](C)CO)S(=O)(=O)c2ccc(C#CC3CCCC3)cc2O[C@@H]1CN(C)Cc1cncnc1 was read as esBAF inh inactive.
Screening CCOC(=O)c1c(C)[nH]c(C(=O)COC(=O)C2(C)CC2(Cl)Cl)c1C (stereo not given) returned esBAF inh 76, N-glyco inh inactive, PvdQ inh inactive, Vif inh inactive, MITF act inactive and Wnt bcat act 50.
CCS(=O)(=O)Nc1ccc2c(c1)C(=O)N(C)[C@H]1CC[C@@H](CC(=O)NCc3ccc(OC)cc3)O[C@H]1CO2 was read as esBAF inh inactive.
`COc1cc(/C=N/N2CCOCC2)ccc1OCc1ccc(Cl)cc1` gave N-glyco inh inactive, PvdQ inh inactive, Vif inh inactive, MITF act 96 and Wnt bcat act inactive.
`Cc1ccc(S(=O)(=O)Nc2ccc3c(c2)n(C)c(=O)n3C)cc1` gave esBAF inh inactive, N-glyco inh 65, PvdQ inh inactive, Vif inh inactive, MITF act inactive and Wnt bcat act inactive.
`COc1ccc(NC(=O)C2CCCN(c3c4c(nc5ncnn35)CCC4)C2)cc1` (stereo not given) gave esBAF inh inactive, N-glyco inh inactive, PvdQ inh inactive, Vif inh inactive and MITF act inactive.
Screening Cc1ccc(/C=N\Nc2nc3ccc(Cl)cc3[nH]2)o1 returned N-glyco inh inactive, PvdQ inh inactive, Vif inh inactive, MITF act inactive and Wnt bcat act 68.
`Cc1ccc(C(=O)Nc2ccc(N3CCOCC3)cc2)cc1` gave esBAF inh 56, N-glyco inh inactive, PvdQ inh inactive, Vif inh inactive and MITF act inactive.
`COc1ccc(OC)c(C2C3CN(C(C)C)CC=C3C(C#N)=C(N)C2(C#N)C#N)c1` (stereo not given) gave esBAF inh inactive, N-glyco inh inactive, PvdQ inh inactive, Vif inh 95, MITF act inactive and Wnt bcat act inactive.
For O=C(c1cc(Cl)c(=O)n(Cc2ccccc2)c1)N1CCOCC1 the results were esBAF inh inactive, N-glyco inh inactive, PvdQ inh inactive and Vif inh 62.

Assay outcomes: PubChem, Broad Institute
